From ChEMBL document CHEMBL3988442, “University of Dundee, Small-Polar-MMV Screening Library” (2021)

Target: T1, Aspartate--tRNA(Asp/Asn) ligase (Mycobacterium tuberculosis (strain ATCC 25618 / H37Rv)) (UniProt P9WFW3); further: in the data most compounds retested in dose-response had high values
T1 sequence (whole entry): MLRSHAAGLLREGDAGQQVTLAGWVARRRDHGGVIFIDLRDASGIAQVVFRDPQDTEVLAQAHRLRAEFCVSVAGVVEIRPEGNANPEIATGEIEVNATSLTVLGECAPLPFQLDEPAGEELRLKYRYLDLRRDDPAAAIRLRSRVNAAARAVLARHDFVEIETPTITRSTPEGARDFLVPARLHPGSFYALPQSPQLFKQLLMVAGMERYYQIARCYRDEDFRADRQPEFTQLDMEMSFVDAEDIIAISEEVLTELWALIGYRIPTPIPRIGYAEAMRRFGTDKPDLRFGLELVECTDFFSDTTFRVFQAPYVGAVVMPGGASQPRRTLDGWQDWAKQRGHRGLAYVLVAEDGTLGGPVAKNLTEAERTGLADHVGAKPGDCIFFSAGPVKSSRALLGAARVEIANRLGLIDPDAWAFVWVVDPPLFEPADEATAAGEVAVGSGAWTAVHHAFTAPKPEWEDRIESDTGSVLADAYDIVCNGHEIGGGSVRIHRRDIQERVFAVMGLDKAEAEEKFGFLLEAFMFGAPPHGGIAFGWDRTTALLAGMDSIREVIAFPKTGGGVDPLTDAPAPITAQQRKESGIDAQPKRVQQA
Assay: Assay for Asp RNA synthetase-1 from Mycobacterium tuberculosis
Type: functional
Design: scale not given: direction of the effect not stated beside the values
Conditions: 30 µM

Row | Compound | Percent Effect
1 | CCc1ncnc2c1CCN(Cc1ccc(OC)cc1)CC2 | -0.259%
2 | c1ccc(Cn2cc(CNC3CCc4ncnn4C3)cn2)cc1 (stereo not given) | -2.87%
3 | CNC(=O)[C@H]1C[C@@H]2CN(S(=O)(=O)c3ccccc3)C[C@@H]2N1C | -3.51%
4 | CC(C)Oc1cc(N2C[C@@H](C)O[C@@H](C)C2)nc(N)n1 | -0.457%
5 | Cc1ccc(CNC(=O)NCc2cccnc2N(C)C)s1 | -3.67%
6 | CCNC(=O)N(C)C(c1cccc(F)c1)c1ccccn1 (stereo not given) | -4.31%
7 | O=C(CCCOc1ccc(F)cc1)N1CCCC(n2cccn2)C1 (stereo not given) | -0.115%
8 | COCCOc1ncccc1C(=O)Nc1ccc(-n2cncn2)c(F)c1 | -3.21%
9 | CCN1CC2(CCNCC2)COc2ccccc2S1(=O)=O | -1.28%
10 | O=C(CCc1nccs1)N1CCC(N2CCNC2=O)CC1 | 4.28%
11 | CN(Cc1cnn(C)c1)C(=O)Cn1c(CS(C)(=O)=O)nc2ccccc21 | -0.869%
12 | CCOC(=O)[C@]12CCCN(Cc3ccco3)C[C@H]1CN(CCN(C)C)C2 | 4.07%
13 | CCn1cc(S(=O)(=O)N(C)Cc2c(Br)cnn2CC)c(C)n1 | 3.54%
14 | COc1ccccc1OCC(=O)NS(=O)(=O)c1ccccc1F | 0.814%
15 | Cc1nc(C)n(CC2CCCCN2CC(=O)NC2CCOCC2)n1 (stereo not given) | -4.37%
16 | CCOCC1CN(S(C)(=O)=O)Cc2cnn(C)c21 (stereo not given) | -0.204%
17 | CO[C@H]1CCN(S(=O)(=O)c2cn(C)cn2)[C@H]1Cc1cccnc1 | -0.175%
18 | CCc1nc(C(=O)NCc2ccc(N3CCNC(=O)C3)c(F)c2)c[nH]1 | 2.49%
19 | Cc1ccc(C(=O)N2CCCS2(=O)=O)cc1Cl | -5.6%
20 | CN(C)CC1CN(c2cnc3ccccc3n2)CCO1 (stereo not given) | -3.4%

Target: Shiga toxin 2 (Escherichia coli O157:H7) (UniProt P09385+P09386)
Assay: E. coli 0.157:H7 Shiga Toxin SOP - stx2 screening assay
Type: functional
Design: scale not given: direction of the effect not stated beside the values
Conditions: 30 µM

Row | Compound | Percent Effect
21 | CC[C@@]1(O)CCN(C(=O)c2ccc(SC)cc2)C[C@H]1O | 5.8%
22 | Cc1cnn(C2CCCN(C(=O)c3cc(C4CC4)on3)C2)c1 (stereo not given) | 14.5%
23 | CSC(C)C(=O)N1CCCN(Cc2cscn2)CC1 (stereo not given) | 25.4%
24 | COc1ccc(-c2noc(CN3CCc4cncnc4C3)n2)cc1 | -15%
25 | CNC(=O)N1C[C@H]2C[C@H](C(=O)Nc3ccccc3)[C@@H](C1)O2 | 6.82%
26 | CN(Cc1cc(-c2ccccc2)no1)C1CCCN(c2cccnn2)C1 (stereo not given) | -0.584%
27 | O=C(CCOCc1ccccc1)N1CCCC1c1noc(C2CC2)n1 (stereo not given) | 22.2%
28 | C[S+]([O-])c1nncn1CC(=O)c1cccc(Cl)c1 (stereo not given) | -33.8%
29 | CNC(=O)CN1CCCC12CCN(C(=O)c1ccsc1)CC2 | -0.413%
30 | COCCn1ccc2cc(NC(C)=O)ccc21 | -9.31%
31 | CC(=O)N1CCCC1c1cccc(Cc2ccccc2F)n1 (stereo not given) | 4.04%
32 | CN(Cc1ccsc1)C(=O)c1cccc(NS(C)(=O)=O)c1 | -32.9%
33 | Clc1ccccc1C1(c2ccnc(CC3CC3)n2)CCNCC1 | -10.7%
34 | O=C(C1=CCCC1)N1CCO[C@H]2[C@@H](Oc3ccccn3)CC[C@@H]21 | -1.55%
35 | O=C(C1CCCC1)N1CCN(Cc2nc(-c3ccco3)no2)CC1 | -10.1%
36 | COc1ccc(NC(=O)CNc2ccc(Br)cc2F)cc1 | -79.8%
37 | Cc1cnccc1CN1CC[C@@](C)(O)[C@H](Oc2ccccc2)C1 | -31%
38 | CCc1noc(C(C)N2CCN(Cc3nc(C)c(C)o3)CC2)n1 (stereo not given) | 10.2%
39 | CCn1cnnc1CNC(=O)NCC(c1cccs1)N1CCCC1 (stereo not given) | -4.89%
40 | CC(C)COCC1CN(Cc2ccc3c(c2)OCO3)Cc2ncn(C)c21 (stereo not given) | -19.1%

Row | Compound | Percent Effect
41 | CCc1ncnc2c1CCN(Cc1ccc(OC)cc1)CC2 | -28%
42 | c1ccc(Cn2cc(CNC3CCc4ncnn4C3)cn2)cc1 (stereo not given) | -22.8%
43 | CNC(=O)[C@H]1C[C@@H]2CN(S(=O)(=O)c3ccccc3)C[C@@H]2N1C | -39.6%
44 | CC(C)Oc1cc(N2C[C@@H](C)O[C@@H](C)C2)nc(N)n1 | 0.94%
45 | Cc1ccc(CNC(=O)NCc2cccnc2N(C)C)s1 | 1.79%
46 | CCNC(=O)N(C)C(c1cccc(F)c1)c1ccccn1 (stereo not given) | -5.85%
47 | O=C(CCCOc1ccc(F)cc1)N1CCCC(n2cccn2)C1 (stereo not given) | 7.54%
48 | COCCOc1ncccc1C(=O)Nc1ccc(-n2cncn2)c(F)c1 | 30.5%
49 | CCN1CC2(CCNCC2)COc2ccccc2S1(=O)=O | -27.7%
50 | O=C(CCc1nccs1)N1CCC(N2CCNC2=O)CC1 | -16.6%
51 | CN(Cc1cnn(C)c1)C(=O)Cn1c(CS(C)(=O)=O)nc2ccccc21 | 1.77%
52 | CCOC(=O)[C@]12CCCN(Cc3ccco3)C[C@H]1CN(CCN(C)C)C2 | -6.83%
53 | CCn1cc(S(=O)(=O)N(C)Cc2c(Br)cnn2CC)c(C)n1 | 13.9%
54 | COc1ccccc1OCC(=O)NS(=O)(=O)c1ccccc1F | -7.18%
55 | Cc1nc(C)n(CC2CCCCN2CC(=O)NC2CCOCC2)n1 (stereo not given) | -17.4%
56 | CCOCC1CN(S(C)(=O)=O)Cc2cnn(C)c21 (stereo not given) | -35.8%
57 | CO[C@H]1CCN(S(=O)(=O)c2cn(C)cn2)[C@H]1Cc1cccnc1 | -10.2%
58 | CCc1nc(C(=O)NCc2ccc(N3CCNC(=O)C3)c(F)c2)c[nH]1 | -51.1%
59 | Cc1ccc(C(=O)N2CCCS2(=O)=O)cc1Cl | -5.68%
60 | CN(C)CC1CN(c2cnc3ccccc3n2)CCO1 (stereo not given) | -17.5%
